Test systems include SK-MEL-2 melanoma; EKVX NSCLC; SN12C renal; UO-31 renal; TK-10 renal; ACHN renal; CAKI-1 renal; A498 renal; CCRF-CEM leukemia; MOLT-4 leukemia; RPMI-8226 leukemia; OVCAR-8 ovarian; OVCAR-5 ovarian; OVCAR-4 ovarian; SK-OV-3 ovarian; IGROV1 ovarian; OVCAR-3 ovarian; HS 578T breast; NCI/ADR-RES ovarian.
Common to all, as to assay: NCI-60 one-dose screen, 48 h (100 = growth as untreated, 0 = no growth, -100 = all killed)
Settings in all cases: 10 µM unless noted

Each structure is given as a SMILES string. The panel holds about 83,000 compounds, 20% with a hit somewhere; the sample as a whole holds those more often.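 Testing used 96-well plates and a 48-hour single-concentration exposure. Example: -40 means 40% of the starting cells died.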 Values without a mark were called inactive. Calls of active or inactive are those of the source. The calls were made as follows: active = growth percent below 10; inactive = the rest.

For `COc1cc(C(=O)c2cc(C)c3[nH]c4ccc(C)cc4c3c2C)cc(OC)c1OC`, the growth in the assay on SK-MEL-2 melanoma was 60.4%; in the assay with EKVX NSCLC it was 44.1%; with SN12C renal it was 22.5%; in the assay on UO-31 renal it was 24.9%; in the assay on TK-10 renal, 87.5%; in the assay with ACHN renal, 26.4%. Also, the growth was 24.2% in the assay on CAKI-1 renal; -8.86% (active) in the assay with A498 renal; 14.2% in the assay on CCRF-CEM leukemia; 16.8% in the assay on MOLT-4 leukemia; 12.9% in the assay on RPMI-8226 leukemia; 28.7% with OVCAR-8 ovarian. The growth is 41.7% in the assay with OVCAR-5 ovarian; 53% in the assay with OVCAR-4 ovarian; 36.9% with SK-OV-3 ovarian; 13.5% in the assay with IGROV1 ovarian; -16.4% (active) with OVCAR-3 ovarian; 43.1% with HS 578T breast. Moreover, the growth in the assay with NCI/ADR-RES ovarian was -2.71% (active).
As to `CC(=O)c1ccc(Nc2nc(C(C)=O)c(C)s2)cc1`, the growth was 105% in the assay on SK-MEL-2 melanoma; 93.2% with EKVX NSCLC; 103% in the assay with SN12C renal; 92.1% with UO-31 renal; 112% with TK-10 renal; 100% with ACHN renal. Besides, the growth in the assay with CAKI-1 renal was 88.2%; in the assay on A498 renal it was -17.9% (active); with CCRF-CEM leukemia, 90.9%; in the assay with MOLT-4 leukemia, 100%; in the assay with RPMI-8226 leukemia, 95.1%; in the assay with OVCAR-8 ovarian, 102%. Also, the growth is 108% in the assay on OVCAR-5 ovarian; 94.4% in the assay with OVCAR-4 ovarian; 101% in the assay on SK-OV-3 ovarian; 98.2% in the assay with IGROV1 ovarian; 99.9% with OVCAR-3 ovarian; 99.5% in the assay on HS 578T breast. For the same compound, the growth in the assay with NCI/ADR-RES ovarian is 105%.
Consider `COc1ccc(NC(=O)n2nc(/C=C\c3ccc(O)c(OC)c3)cc2/C=C\c2ccc(O)c(OC)c2)cc1`, for which the growth with SK-MEL-2 melanoma was 21.4%; with EKVX NSCLC it was 52.4%; in the assay on SN12C renal, 31.4%; in the assay on UO-31 renal, 22.7%; in the assay on TK-10 renal, 63.8%; in the assay on ACHN renal, 26%. In addition, the growth in the assay on CAKI-1 renal was 38.1%; with A498 renal, 82.5%; in the assay on CCRF-CEM leukemia, 11.8%; with MOLT-4 leukemia it was 12.2%; with RPMI-8226 leukemia, 21.3%; in the assay on OVCAR-8 ovarian it was 32.8%. The growth was 62.3% with OVCAR-5 ovarian; 51.5% in the assay on OVCAR-4 ovarian; 60.7% in the assay with SK-OV-3 ovarian; 34.4% in the assay with IGROV1 ovarian; 13.6% with OVCAR-3 ovarian; 28.7% with HS 578T breast. Besides, the growth in the assay with NCI/ADR-RES ovarian is 23.9%.
Consider `FC(F)(F)c1cc(Nc2ccc3c(OCCCN4CCOCC4)cccc3n2)ccc1Cl`, for which the growth in the assay on SK-MEL-2 melanoma was 99.6%; with EKVX NSCLC, 48.8%; in the assay with SN12C renal, 66.9%; with UO-31 renal, 51%; with TK-10 renal it was 76.6%; with ACHN renal, 50.7%. Moreover, the growth in the assay on CAKI-1 renal was 55.9%; in the assay with A498 renal, 67.1%; in the assay on CCRF-CEM leukemia, 24.8%; in the assay on MOLT-4 leukemia it was 18.3%; in the assay with RPMI-8226 leukemia, 13.4%; in the assay on OVCAR-8 ovarian, 75.5%. Further, the growth in the assay on OVCAR-5 ovarian is 50.5%; in the assay on OVCAR-4 ovarian, 55.4%; in the assay with SK-OV-3 ovarian, 78.5%; in the assay with IGROV1 ovarian, 48.4%; in the assay on OVCAR-3 ovarian, 60.9%; in the assay with HS 578T breast, 55%. The growth with NCI/ADR-RES ovarian is 56.2%.
Consider `COc1ccc(C(=O)C[C@]2(O)C(=O)Nc3c(Cl)ccc(Cl)c32)cc1`, for which the growth was 37.5% in the assay on SK-MEL-2 melanoma; 51.2% in the assay with EKVX NSCLC; 39.8% in the assay with SN12C renal; 46.8% with UO-31 renal; 71.6% with TK-10 renal; 44.5% with ACHN renal. Also, the growth was 32.3% in the assay on CAKI-1 renal; -23.6% (active) in the assay with A498 renal; 15.8% with CCRF-CEM leukemia; 34.1% with MOLT-4 leukemia; 20.1% with RPMI-8226 leukemia; 33.1% with OVCAR-8 ovarian. For the same compound, the growth with OVCAR-5 ovarian is 52.1%; with OVCAR-4 ovarian, 48.4%; with SK-OV-3 ovarian it was 33.1%; with IGROV1 ovarian, 34.8%; in the assay on OVCAR-3 ovarian, 9.64% (active); in the assay with HS 578T breast it was -3.94% (active). In the assay with NCI/ADR-RES ovarian, the growth was 14.1%.
In the case of `S=C(c1cccs1)N1CCN(c2cccc(Cl)c2)CC1`, the growth was 99% with SK-MEL-2 melanoma; 115% in the assay on EKVX NSCLC; 101% in the assay with SN12C renal; 88.8% in the assay with UO-31 renal; 101% in the assay on TK-10 renal; 100% with ACHN renal. Also, the growth with CAKI-1 renal is 92.4%; with A498 renal it was 96.7%; in the assay on CCRF-CEM leukemia, 87.9%; with MOLT-4 leukemia, 92.5%; in the assay on RPMI-8226 leukemia, 86.3%; in the assay with OVCAR-8 ovarian, 104%. Further, the growth in the assay with OVCAR-5 ovarian is 97.2%; in the assay with OVCAR-4 ovarian, 101%; in the assay on SK-OV-3 ovarian it was 107%; with IGROV1 ovarian, 89.9%; with OVCAR-3 ovarian, 106%; in the assay with HS 578T breast it was 120%. Besides, in the assay on NCI/ADR-RES ovarian, the growth was 104%.
Regarding `CNc1nc2c(s1)C(c1cc(F)ccc1F)CC(=O)N2` (configuration not stated), the growth in the assay on SK-MEL-2 melanoma is 61.3%; with EKVX NSCLC, 97.8%; in the assay with SN12C renal it was 71%; in the assay on UO-31 renal, 63.9%; in the assay on TK-10 renal, 17%; in the assay with ACHN renal, 87.8%. Besides, the growth was 51.5% in the assay with CAKI-1 renal; 34.4% in the assay on A498 renal; 40% in the assay with CCRF-CEM leukemia; 37.3% in the assay on MOLT-4 leukemia; 87.3% in the assay with RPMI-8226 leukemia; 91.3% in the assay with OVCAR-8 ovarian. The growth with OVCAR-5 ovarian is 89.7%; with OVCAR-4 ovarian, 83.2%; in the assay with SK-OV-3 ovarian it was 71.9%; with IGROV1 ovarian it was 73.7%; in the assay with OVCAR-3 ovarian it was 55.6%; in the assay on HS 578T breast, 70%. The growth with NCI/ADR-RES ovarian was 71.7%.
With `Cc1c(C(=O)N[C@@H](Cc2ccccc2)C(=O)C(=O)NCc2ccc(F)cc2)[nH]c2ccccc2c1=O`, the growth is 108% in the assay with SK-MEL-2 melanoma; 85.3% in the assay with EKVX NSCLC; 78.9% in the assay on SN12C renal; 106% with UO-31 renal; 107% in the assay with TK-10 renal; 97.8% with ACHN renal. Also, the growth was 96.9% in the assay with CAKI-1 renal; 75.8% with A498 renal; 103% in the assay with CCRF-CEM leukemia; 87.5% in the assay on MOLT-4 leukemia; 87.9% with RPMI-8226 leukemia; 102% in the assay on OVCAR-8 ovarian. Also, the growth is 104% with OVCAR-5 ovarian; 90.6% in the assay on OVCAR-4 ovarian; 99.6% in the assay on SK-OV-3 ovarian; 96.8% in the assay on IGROV1 ovarian; 102% in the assay with OVCAR-3 ovarian; 105% with HS 578T breast. The growth with NCI/ADR-RES ovarian was 102%.

These data come from PubChem BioAssay (NCI).
